# Inconclusive results are not listed. Values without a mark were called inactive. The source made the active and inactive calls. Calls come from the whole dose curve; as a rule, active = well fitted cell-killing curve with a large enough effect; inconclusive = small, poorly fitted or top-dose-only effect, or effect the other way; inactive = no such curve, though single readings can be large or run the other way.
# Test: Viability qHTS for spleen associated tyrosine kinase inhibitor (SYKi) naive MV4-11 cells (AID 1963823); note: nearly all actives have a fitted effect of over 40% in size
# Details: MV4-11 AML viability, CellTiter-Glo luminescence, 72 h; series mostly up to 45 µM; viability (% of control): at the top concentration
# How it was run: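 Viability of MV4-11 AML cells lacking prior SYK inhibitor exposure is scored by CellTiter-Glo luminescence following 72 hr compound incubation at 37 C, 5% CO2, seeded at 500 cells per well.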
# Potency is the fitted concentration of half-maximal effect.
SMILES,viability (% of control),Potency
CC1CCC2C(C)(C)C(O)C(O)CC2(C)C12Cc1c(O)cc(CO)c(C=O)c1O2 (configuration not stated),5.88% [at 17.3 µM],–
CC1OC(OC2C(C)OC(OC3C(OC(=O)C45CCC(C)(C)CC4C4=CCC6C7(C)CCC(OC8OC(C(=O)O)C(O)C(O)C8OC8OC(CO)C(O)C(OC9OC(C)C(O)C(O)C9O)C8O)C(C)(CO)C7CCC6(C)C4(C)CC5)OC(CO)C(O)C3O)C(O)C2O)C(O)C(O)C1O (configuration not stated),89.1% [at 9.25 µM],–
CC1CC=C2C1CC1(O)C(=O)CC2(C)C1(C)CO (configuration not stated),70.9%,–
O=C(N[C@H]1CCN(C(=O)c2cc(C(F)(F)F)cc(C(F)(F)F)c2)[C@H](Cc2ccc(Cl)cc2)C1)c1ccnc2ccccc12,–,8.93 µM (active)
COc1ccc(-c2ccccc2)cc1NS(=O)(=O)c1cc(Cl)cc(Cl)c1O,62.8% [at 17.3 µM],–
CC(C)C(NC(=O)c1ccc2ccccc2n1)C(=O)NC(CC(=O)O)C(=O)COc1c(F)cccc1F (configuration not stated),64.3%,–
CC1(C)CCC[C@@]2(C)[C@H]1[C@H](O)C=C1COC(=O)[C@@]12O,64.1%,–
Cc1ccccc1Sc1ccc(/C=C2\SC(=S)NC2=O)cc1[N+](=O)[O-],67.5%,–
CC1(C)CCC[C@@]2(C)[C@H]1[C@H](O)C=C(CO)[C@]2(O)CO,88.6%,–
COC1C(CO)OC(n2cnc3c(=O)[nH]cnc32)C1O (configuration not stated),76.2%,–
O=C1OCc2cc3cccc(O[C@@H]4O[C@H](CO)[C@@H](O)[C@H](O)[C@H]4O)c3c(O)c21,102%,–
CC1CCC2(C(=O)OC3OC(CO)C(O)C(O)C3O)CCC3(C)C(=CCC4C5(C)CC(O)C(O)C(C)(C(=O)O)C5CCC43C)C2C1(C)O (configuration not stated),78.1% [at 17.3 µM],–
CC(=O)/C=C/C1(O)C(C)=CC(=O)CC1(C)C (configuration not stated),50.2%,–
COCCN1CCC(C(=O)NO)(S(=O)(=O)c2ccc(Oc3ccc(OC(F)(F)F)cc3)cc2)CC1,–,20.6 µM (active)
COC(=O)N/N=C/c1c[n+]([O-])c2ccccc2[n+]1[O-],42.8%,–
C=CC1C(OC2OC(CO)C(O)C(O)C2O)OC=C2C(=O)N3C(C(=O)O)Cc4c([nH]c5ccccc45)C3CC21 (configuration not stated),71.7% [at 17.3 µM],–
S=c1ssc2c1CCC2,70.5%,–
Cc1sc2c(c1C)C(c1ccc(Cl)cc1)=N[C@@H](CC(=O)Nc1ccc(OCCOCCOCCOCCNc3cccc4c3C(=O)N(C3CCC(=O)NC3=O)C4=O)cc1)c1nnc(C)n1-2 (some centres not stated),5.72% [at 17.3 µM],–
Cc1ccc(-c2c(C(=O)CF)n(CCCO)c3ncnc(N)c23)cc1,–,3.66 µM (active)
CC1=C2C(=O)O[C@@H](c3ccoc3)[C@]2(C)CCC1,73.7%,–
CC[C@@H](C)[C@H]1C(=O)O[C@H](C(C)C)C(=O)N(C)[C@@H](C(C)C)C(=O)O[C@H](C(C)C)C(=O)N(C)[C@@H](C(C)C)C(=O)O[C@H](CC(C)C)C(=O)N1C,–,1.53 µM (active)
CCCc1cc(C(=O)N[C@H](Cc2ccc(-c3cccc(OC(F)(F)F)c3)nc2)C(=O)N[C@@H]2CCNC2)sc1C,–,6.61 µM (active)
